Compound activity deposited in PubChem by Broad Institute.
Sampled rows, rich in hits. Any-hit rate of the full collection: about 3.3%.
FGF22 binding = shifts melting point of recombinant human FGF22 | Q9HCT0 | recombinant FGF22 thermal shift, SYPRO orange fluorescence; percent of sucrose octasulfate shift, DMSO zero | AID 651658 | activity (Tm shift, normalised), % at 9.99 µM | 1.5% of 340,000 active;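 active = mean Tm shift, scaled 0 neutral to 100 positive control, at about 1.3% or above, every replicate too, limit read from the data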
Target sequence (Q9HCT0 whole entry, looked up): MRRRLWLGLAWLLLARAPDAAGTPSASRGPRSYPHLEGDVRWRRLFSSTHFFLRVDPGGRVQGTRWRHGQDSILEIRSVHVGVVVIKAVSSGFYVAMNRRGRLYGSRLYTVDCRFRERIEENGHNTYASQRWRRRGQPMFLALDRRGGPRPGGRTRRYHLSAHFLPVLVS
ERAP1 inh = inhibitors of human ERAP1 aminopeptidase. recombinant ERAP1, Leu-AMC fluorescence, 60 min. Q9NZ08. AID 652197. 0.15% of 340,000 active. inhibition, % at 10.7 µM;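 active = mean replicate inhibition of at least 30%, or all replicates individually reaching that 30% level; inactive = mean below 30% and not every replicate reaching it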;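 note: 0% = neutral control wells and 100% = L-leucinethiol positive control wells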
CASP6 VEID inh = caspase-6 (human) enzyme inhibition; P55212; purified caspase-6, Z-VEID-R110 cleavage fluorescence; inhibition, % at 12.5 µM; 0.53% of 350,000 active; AID 686996;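 active = mean inhibition across replicates at least about 35%, with every replicate also reaching that limit, limit read from the data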;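 note: 0% = median of neutral control wells and 100% = no fluorescence left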
Target sequence (P55212 24-179 limits assumed): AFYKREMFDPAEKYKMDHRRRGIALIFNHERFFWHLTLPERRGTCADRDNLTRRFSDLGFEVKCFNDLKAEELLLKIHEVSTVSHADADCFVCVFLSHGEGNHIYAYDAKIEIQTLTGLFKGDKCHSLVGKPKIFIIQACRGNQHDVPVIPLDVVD
Target sequence (P55212 194-293 limits assumed): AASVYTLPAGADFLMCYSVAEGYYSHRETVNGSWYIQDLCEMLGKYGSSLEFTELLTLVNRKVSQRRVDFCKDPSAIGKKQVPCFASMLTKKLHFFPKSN
INS-1E GSIS act = GLuc luminescence reporter in INS-1E cells, primary screen for activators of glucose-dependent secretion of insulin | INS-1E GLuc reporter insulin secretion, 2-3 h | 0.61% of 370,000 active | activation, % at 16.6 µM | AID 743287;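 active = lowest replicate activation of at least 40%, so every replicate reaches that level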;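 note: 0% = median of neutral control wells and 100% = median of IBMX positive control wells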
SIRT5 block = sirtuin-5 (human) deacylase inhibition; Q9NXA8; Purified SirT5, succinyl-peptide AMC, trypsin-coupled fluorescence; inhibition, % at 15 µM; 1.1% of 330,000 active; in the data active = inhibition above about 15%
* marks the source's active call; other numbers are inactive results.

`O=C(Nc1ccccc1)OC1CC2CC1C1CCCC21` (configuration not stated) gave FGF22 binding 43*, ERAP1 inh -3, CASP6 VEID inh 7, INS-1E GSIS act -41 and SIRT5 block -2.
Screening O=C(Nc1nc(-c2ccc(-c3ccccc3)cc2)cs1)c1cc([N+](=O)[O-])ccc1N1CCOCC1 returned FGF22 binding 43*, ERAP1 inh 5, CASP6 VEID inh -1, INS-1E GSIS act -6 and SIRT5 block 1.
For CCOC(=O)N1CCN(C(=O)/C(=C\c2cccs2)NC(=O)c2cccs2)CC1 the results were FGF22 binding 0, ERAP1 inh -3, CASP6 VEID inh 0, INS-1E GSIS act 4 and SIRT5 block 2.
For C[C@@H]1CN([C@H](C)CO)C(=O)c2cccc(NS(=O)(=O)c3ccc(Cl)cc3)c2O[C@@H]1CN(C)CC1CCCCC1 the results were FGF22 binding 0, ERAP1 inh -2, CASP6 VEID inh 3, INS-1E GSIS act -7 and SIRT5 block -1.
`COc1cccc(=O)c2c(C)n(CC(=O)c3ccccc3)c(C)c12` gave FGF22 binding 44*, ERAP1 inh -2, CASP6 VEID inh -3 and SIRT5 block 3.
Screening CO[C@H]1CN(C)C(=O)c2ccc(NC(=O)c3ccccc3F)cc2OC[C@H](C)N(CC2CC2)C[C@@H]1C returned FGF22 binding 0, ERAP1 inh -7, CASP6 VEID inh 0, INS-1E GSIS act -2 and SIRT5 block 1.
For O=C(O)c1ccc(CNCc2c(Cl)cccc2Cl)cc1 the results were INS-1E GSIS act -1.
`COC(=O)CNC(=O)C1CCN(S(=O)(=O)c2cccc3nsnc23)CC1` gave FGF22 binding 0, ERAP1 inh 0, CASP6 VEID inh 3, INS-1E GSIS act -7 and SIRT5 block -6.
For O=C(Nc1cc(C(F)(F)F)ccc1N1CCCCC1)C1=COCCO1 the results were FGF22 binding 1.9*, ERAP1 inh -2, CASP6 VEID inh 1 and INS-1E GSIS act -17.
For COc1ccc(NC(=O)C2CC(=O)N=C(N)S2)cc1 (configuration not stated) the results were FGF22 binding 43*, ERAP1 inh 0, CASP6 VEID inh -5, INS-1E GSIS act -4 and SIRT5 block 1.
Cc1cc2nc(CN(C)Cc3c(C(=O)N(C)C)nc4ccc(Cl)cn34)[nH]c2cc1C was read as FGF22 binding 43*, ERAP1 inh -10, CASP6 VEID inh -3, INS-1E GSIS act 10 and SIRT5 block -1.
`C[C@@H]1CN([C@@H](C)CO)C(=O)c2cccc(NC(=O)Nc3ccccc3)c2O[C@@H]1CN(C)Cc1ccc(C(F)(F)F)cc1` gave FGF22 binding -1, ERAP1 inh 3, CASP6 VEID inh -1, INS-1E GSIS act -14 and SIRT5 block 103*.
For O=C(O)c1cccc(Cn2c(Cl)c(/C=N/NC(=O)c3cc4ccccc4cc3O)sc2=O)c1 the results were FGF22 binding 0, CASP6 VEID inh 42*, INS-1E GSIS act -27 and SIRT5 block 24*.
Screening NS(=O)(=O)c1ccc(CCNc2nc3c(-c4cccc(F)c4)nnn3c3ccccc23)cc1 returned INS-1E GSIS act 59*.
`O=C(COc1cccc(Br)c1)N/N=C/C(=O)c1ccccc1` gave FGF22 binding 43*, ERAP1 inh 0, CASP6 VEID inh 0, INS-1E GSIS act 11 and SIRT5 block -4.
For CN(C)C(=O)c1ccc(-c2ccc([C@H]3[C@@H](CO)N4CCCCN(CCC(F)(F)F)C[C@@H]34)cc2)cc1 the results were FGF22 binding 0, ERAP1 inh 0, CASP6 VEID inh 4, INS-1E GSIS act 1 and SIRT5 block -12.
COc1cccc(S(=O)(=O)Nc2ccc3c(c2)[C@H]2C[C@H](CC(=O)NCCc4ccccc4)O[C@H](CO)[C@H]2O3)c1 was read as FGF22 binding 0, ERAP1 inh 1, CASP6 VEID inh 1, INS-1E GSIS act -39 and SIRT5 block -1.
Screening O=C(NCc1ccc(F)cc1)[C@@H]1[C@@H](CO)[C@@H]2Cn3c(cccc3=O)[C@H]1N2C(=O)C1CC1 returned ERAP1 inh 3, CASP6 VEID inh 0, INS-1E GSIS act -1 and SIRT5 block 1.
`CN(C)C(=O)C[C@@H]1CC[C@@H]2[C@H](COc3ccc(NC(=O)c4ccc(F)c(F)c4)cc3C(=O)N2C)O1` gave FGF22 binding 0, ERAP1 inh 0, CASP6 VEID inh 0, INS-1E GSIS act 1 and SIRT5 block 16*.
Screening CN(Cc1ccccc1)C(=O)COc1ccc(N(C)S(=O)(=O)c2ccc(F)cc2)cc1 returned FGF22 binding 0, CASP6 VEID inh 0, INS-1E GSIS act -37 and SIRT5 block 18*.
`COc1ccccc1CN1[C@H](CO)[C@@H]2c3ccccc3N(C(=O)c3ccncc3)C[C@@H]21` gave FGF22 binding 0 and INS-1E GSIS act 7.
`CCOC(=O)NC(C)N1C(=O)C2C3C=CC(C3)C2C1=O` (configuration not stated) gave FGF22 binding 44*, ERAP1 inh -1, CASP6 VEID inh 1, INS-1E GSIS act 4 and SIRT5 block -5.
CC(C)CN(C[C@@H]1N[C@@H](CO)[C@@H]1c1ccccc1)C(=O)CN(C)C was read as FGF22 binding 0, ERAP1 inh -3, CASP6 VEID inh 1, INS-1E GSIS act -2 and SIRT5 block -7.
Screening CC(=O)N/N=C(\C)CC(=O)Nc1ccc2c(c1)OCCO2 returned FGF22 binding 43*, ERAP1 inh -1, CASP6 VEID inh 0, INS-1E GSIS act 2 and SIRT5 block -1.
For Cc1noc(C)c1S(=O)(=O)Nc1ccc2c(c1)C(=O)N([C@H](C)CO)C[C@@H](C)[C@H](CN(C)C(=O)c1ccncc1)OCCCC[C@@H](C)O2 the results were FGF22 binding 0, ERAP1 inh 4, CASP6 VEID inh -1, INS-1E GSIS act -1 and SIRT5 block -1.
`CCc1ccc(NS(=O)(=O)c2ccc(C)c(C(=O)N3CCOCC3)c2)cc1` gave FGF22 binding 0, ERAP1 inh 83*, CASP6 VEID inh 0, INS-1E GSIS act 0 and SIRT5 block -1.
